The list is not random: actives were taken first. Their share in the collection is about 28%.
CD11b adhes enh: enhancers of CD11b/CD18 adhesion to fibrinogen, primary screen, K562 cells, luminescence; activation, % at 10 µM; 93,000 tested, 0.07% active; ATPlite luminescence; Integrin beta-2 (Homo sapiens) + Integrin alpha-M (Homo sapiens), P05107+P11215;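 active = 10 µM primary screen giving 50% or more activity, confirmed by 40% or more on retest at that dose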
CYP2C9 inh: blockers of cytochrome P450 2C9 activity – biochemical, luminescence, ADME assay, primary screen; 96,000 tested, 20% active; AID 777, 2007; P11712; inhibition, % at 5 µM; CYP2C9 Supersomes, luciferin-H conversion;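 active = blocking of liver enzyme CYP2C9 beyond about 50% at 5 µM, limit read from the data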
CYP2C19 act: human CYP2C19 activators, primary screen, biochemical, luminescence; AID 1025, 2008; recombinant CYP2C19, luciferin-H EGE luminescence; hits give high values; 0 = fully inhibited enzyme, 1 = untreated enzyme; 96,000 tested, under 10 active; Cytochrome P450 2C19 (Homo sapiens), P33261; activation factor at 5 µM;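 active = activation factor of at least 2 at 5 µM in the primary screen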;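 also: 0 = wells with 2.5 mM tranylcypromine and 1 = vehicle-only wells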
Target sequence (P33261 whole entry, looked up): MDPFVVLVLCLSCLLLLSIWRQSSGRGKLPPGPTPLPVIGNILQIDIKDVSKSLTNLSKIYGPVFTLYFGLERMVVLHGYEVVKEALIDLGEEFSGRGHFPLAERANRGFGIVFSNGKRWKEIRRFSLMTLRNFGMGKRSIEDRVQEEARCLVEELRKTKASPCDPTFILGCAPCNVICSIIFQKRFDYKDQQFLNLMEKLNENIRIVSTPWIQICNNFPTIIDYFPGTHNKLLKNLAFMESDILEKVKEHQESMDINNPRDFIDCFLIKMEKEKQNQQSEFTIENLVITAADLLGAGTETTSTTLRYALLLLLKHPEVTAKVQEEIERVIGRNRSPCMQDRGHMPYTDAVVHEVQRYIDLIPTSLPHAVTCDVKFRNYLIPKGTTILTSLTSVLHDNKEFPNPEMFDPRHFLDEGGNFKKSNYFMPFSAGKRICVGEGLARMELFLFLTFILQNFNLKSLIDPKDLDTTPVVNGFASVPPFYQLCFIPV
CYP2C9 activ: human CYP2C9 activators, primary screen, biochemical, luminescence; 96,000 tested, 1.4% active; Cytochrome P450 2C9 (Homo sapiens), P11712; AID 1024, 2008; activation factor at 5 µM; recombinant CYP2C9, luciferin-H conversion; hits give high values; factor 1 = untreated enzyme, 0 = blocked;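 active = activation factor of 2 or more for CYP2C9 at a 5 µM dose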;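 also: 0 = sulfaphenazole-blocked wells and 1 = vehicle-only wells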
CYP2C19 inhib: blockers of cytochrome P450 2C19 activity – biochemical, luminescence, ADME assay, primary screen. P33261. CYP2C19 Supersomes, luciferin-H EGE luminescence, 30 min. inhibition, % at 5 µM. 96,000 tested, 21% active. AID 778, 2007;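 active = CYP2C19 inhibition above a set limit at 5 µM in the primary screen, cut at about 50% in these data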;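 also: plate controls were negative control wells for no effect and 2.5 mM tranylcypromine positive control for full effect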
Mac1 fbg inh: inhibitors of CD11b/CD18 adhesion to fibrinogen, primary screen, K562 cells, luminescence; inhibition, % at 10 µM; AID 1497, 2009; 93,000 tested, 0.54% active; Integrin beta-2 (Homo sapiens) + Integrin alpha-M (Homo sapiens), P05107+P11215; ATPlite luminescence; Mn2+ added to activate the integrin;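 active = primary inhibition of 50% or more at 10 µM, then 40% or more on retest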
* hit, by the source's call; . = not tested or not shown.

SMILES | CD11b adhes enh | CYP2C9 inh | CYP2C19 act | CYP2C9 activ | CYP2C19 inhib | Mac1 fbg inh
COc1ccc(C2(C(=O)NCCCN3CCOCC3)CCOCC2)cc1 | -8 | -3 | 1 | 1 | 3 | 4
CCCCSc1nc2c(cc1C#N)CCC2 | -1 | 49 | 0.4 | 0.5 | 58* | -4
CCc1nc(SCC(=O)NNC(=O)C2CCCCC2)c2ccccc2n1 | . | -81 | 1 | 1.8 | -4 | .
Cc1ccc(S(=O)(=O)N(CC(=O)NCCSc2ccccn2)c2cc(C)cc(C)c2)cc1 | -1 | 79* | 0.6 | 0.2 | 42 | -2
Cc1c(Cl)c(C(=O)NNC(=S)Nc2ccccc2)nn1C | -5 | 21 | 0.2 | 0.8 | 78* | -1
Cn1cnnc1SCc1ccc(-c2ccc(Br)cc2)o1 | 1 | 56* | 0.1 | 0.4 | 93* | 10
CCOc1cc(S(=O)(=O)NC2CC2)c(OCC)cc1-n1cnnn1 | -3 | 95* | 0.2 | 0 | 80* | -1
O=C(Cc1ccccc1)Nc1cc(C(=O)c2ccccc2)ccc1N1CCOCC1 | -1 | 90* | 0.3 | 0.1 | 69* | -33
Cc1ccc(-c2c(C#N)c(N)nc3c2CCCCC3)o1 | -3 | 50* | 0.5 | 0.5 | 53* | -13
O=C(O)C1CCCCC1C(=O)NCCCn1ccnc1 (stereo unspecified) | -4 | 14 | 0.8 | 0.9 | 16 | -10
CN(CC1CCCO1)S(=O)(=O)c1ccc(C(=O)Nc2nc(-c3ccccn3)cs2)cc1 (stereo unspecified) | -4 | 26 | 0.9 | 0.7 | 13 | -10
CC(=O)NC1=NN(C(C)=O)C(c2sccc2C)S1 (stereo unspecified) | -1 | 21 | 0.7 | 0.8 | 34 | 7
C/C(=N\NC(=O)c1csc(C)c1C)c1ccc(Cl)s1 | 0 | -10 | 1 | 1.1 | 4 | 6
CCn1c(=O)cc(SCC(=O)N2CCN(Cc3ccc4c(c3)OCO4)CC2)c2ccccc21 | -3 | 41 | 0.6 | 0.6 | 41 | 11
COc1cccc(N2CCN(C(=O)c3cccnc3)CC2)c1 | -4 | 12 | 0.3 | 0.9 | 71* | -4
COc1ccc(-c2nc(CS(=O)CC(=O)NCc3ccc(Cl)cc3)c(C)o2)cc1 (stereo unspecified) | 6 | 79* | 0.2 | 0.2 | 80* | 3
Clc1cc(Cl)cc(Nc2ncn[nH]2)c1 | -2 | 4 | 0.5 | 1 | 50* | 0
CC(=O)Nc1c(-c2ccc(F)cc2)nc2ccccn12 | -1 | -2 | 1.1 | 1 | -14 | -7
Cc1ccc(S(=O)(=O)N2CCOCC2)cc1C(=O)NCCCn1ccnc1 | -2 | 76* | 0.3 | 0.2 | 65* | -15
O=C(Cn1cnc2c(nnn2-c2ccc(F)cc2)c1=O)N1CCCC1 | 0 | -14 | 1.1 | 1.1 | -14 | 2
O=C(Nc1nc(-c2ccncc2)cs1)c1ccco1 | 52 | 76* | 0 | 0.2 | 97* | -3
COc1ccc(NC(=S)NCCc2ccc(Cl)cc2)c(OC)c1 | 0 | 22 | 0.1 | 0.8 | 86* | -15
Cc1ccc(CNC(=O)C(=O)NCC2OCCN2C(=O)c2cccs2)cc1 (stereo unspecified) | -1 | . | . | . | . | -2
Clc1ccc(-c2nn3c(-c4ccccc4)nnc3s2)cc1 | -5 | 40 | 0.2 | 0.6 | 81* | 7
COc1cc(OC)cc(C(=O)NC2=NCCS2)c1 | 1 | -2 | 1 | 1 | -4 | -9
CC(C)(C)N=C1NC(=NC(C)(C)C)c2ccccc21 | 3 | 9 | 1 | 0.9 | -1 | -2
C=CCOC(=O)C1=C(C)OC(N)=C(C#N)C1c1c(C)nn(-c2ccccc2)c1Cl (stereo unspecified) | -3 | 82* | 0.1 | 0.2 | 89* | 20
CCn1c(CSc2nc3ccccc3s2)nc2ccccc21 | -4 | -27 | 0 | 1.3 | 98* | 48

Assay outcomes (PubChem BioAssay)
